ELG1 repair inh: ELG1-dependent DNA repair inhibition; 330,000 tested, 2.3% active; HEK293T ELG1-luciferase reporter, luminescence, 16 h; DNA damage induced by 5-fluorouridine; Potency, µM (doses to about 46.1 µM), without a hit: at the highest dose activity change, negative = inhibition, hits mostly inhibitors; also: potency is read from the fitted curve at half-maximal effect; nearly all actives have a fitted effect of over 55% in size
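Cells (2,000 per well) received 5-fluorouridine plus test compound or DMSO and were incubated 16 hr at 37 °C, 5% CO2. Luciferase activity was read by luminescence 30 min after ONE-Glo addition; signal suppression marked inhibition of damage-induced ELG1 function.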
TDP1 cell CPT: DT40-hTDP1 cell growth loss with CPT; 420,000 tested, 12% active; Potency, µM (titrated, usually from 46.2 µM), inactives show at the top dose activity change, negative = growth inhibition, actives largely listed as inhibitors; chicken DT40 Tdp1-/-;hTDP1 cells + 20 nM CPT, ATP luminescence, 48 h; also: potency is read from the fitted curve at half-maximal effect; nearly all actives have a fitted effect of over 55% in size
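Cell growth measured by CellTiter-Glo luminescence after a minimum 48 h, 37 C compound exposure with 20 nM CPT in Tdp1-knockout DT40 cells stably expressing hTDP1, seeded 400/well; qHTS titration format.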
Gal4-VP16 FLuc: inhibits Gal4-VP16 luciferase reporter, ROR gamma counter-screen; Drosophila S2 Gal4-VP16 UAS-luciferase, luminescence, 20 h; Potency, µM (doses to about 53.6 µM), without a hit: at the top dose activity, negative = inhibition, actives largely listed as inhibitors; 310,000 tested, 3.5% active;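 also: Gal4-VP16 expression switched on by copper sulfate through the metallothionein promoter; potency is read from the fitted curve at half-maximal effect; nearly all actives have a fitted effect of over 50% in size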
TDP1 cell noCPT: qHTS for Inhibitors of human tyrosyl-DNA phosphodiesterase 1 (TDP1): qHTS in cells in absence of CPT | Potency, µM (series often up to 46.2 µM), inactives show at the top dose activity change, negative = growth inhibition, usual class: inhibitors | DT40 Tdp1-/- hTDP1 cells, no CPT, ATP luminescence, 48 h | 420,000 tested, 15% active; also: potency is read from the fitted curve at half-maximal effect; nearly all actives have a fitted effect of over 55% in size
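Growth kinetics read by CellTiter-Glo luminescence after ≥48 hr at 37 °C. Cells: DT40 Tdp1-/- stably carrying human TDP1, 400 per well, compound exposure in the absence of CPT (DMSO vehicle).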
IL1B secr inh: inflammasome signaling inhibition, IL-1 beta readout | THP-1 LPS/ATP IL-1B secretion, AlphaLISA, 16 h; active compounds read low | activity change, % at 57.5 µM | 360,000 tested, 4.7% active | AID 743279; in the data active = activity change below about -50%; inconclusive = mostly about -30% to -49%
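THP-1 cells pretreated 1 hr with compounds (up to 57.5 uM final), then stimulated with LPS (250 ng/mL final) plus ATP (1.25 mM final); secreted IL-1B measured by AlphaLISA after 16 hr, decreased signal indicating inhibition.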
RORgamma inh: ROR gamma (mouse) transcription inhibition. P51450. Drosophila S2 Gal4-RORgamma UAS-luciferase reporter, 20 h. Potency, µM (series often up to 53.6 µM), for inactives: at the top dose activity change, negative = inhibition, usual class: inhibitors. 310,000 tested, 5.4% active; also: potency is read from the fitted curve at half-maximal effect; nearly all actives have a fitted effect of over 60% in size
Target sequence (P51450 whole entry, looked up, the tested form may be a part): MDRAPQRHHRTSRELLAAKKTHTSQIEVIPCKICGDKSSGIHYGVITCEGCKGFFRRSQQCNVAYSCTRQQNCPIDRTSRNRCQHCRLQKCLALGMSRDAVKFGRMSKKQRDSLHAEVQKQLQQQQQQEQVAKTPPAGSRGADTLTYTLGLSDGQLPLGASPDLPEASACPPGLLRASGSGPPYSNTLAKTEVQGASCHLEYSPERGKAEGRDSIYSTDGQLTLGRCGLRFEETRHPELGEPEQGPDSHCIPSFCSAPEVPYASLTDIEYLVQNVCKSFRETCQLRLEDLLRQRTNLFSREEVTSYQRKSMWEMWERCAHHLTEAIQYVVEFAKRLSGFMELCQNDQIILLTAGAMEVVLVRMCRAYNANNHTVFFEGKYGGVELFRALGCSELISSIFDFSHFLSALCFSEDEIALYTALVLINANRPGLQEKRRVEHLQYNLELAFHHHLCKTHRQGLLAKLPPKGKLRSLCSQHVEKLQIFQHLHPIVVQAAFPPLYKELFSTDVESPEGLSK
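ROR gamma transcriptional activity was tracked as Gal4-UAS luciferase output in stably transfected Drosophila Schneider cells, with compound added 1 hr before 700 uM copper sulfate induction and a 20 hr ambient-temperature incubation.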
Starred values were filed as active, the others as inactive. Compounds with a hit are over-represented: about 21% of the library has one in this group of screens. Unless noted, calls follow the shape of the dose curve; as a rule, active = well fitted curve in the direction sought with a large enough effect; inconclusive = small, poorly fitted or top-dose-only effect, or another doubt; inactive = no such curve, though single readings can be large; an effect the other way counts as inactive or inconclusive. % is scaled to controls: 0 for no effect and ±100 for the full control effect.

What do the screens show for `CCOC(=O)c1sc2nc(C)nc(NCc3cccnc3)c2c1C`?
ELG1 repair inh: 15µM*; TDP1 cell CPT: 6%; Gal4-VP16 FLuc: 6%; TDP1 cell noCPT: inconclusive; IL1B secr inh: 21; RORgamma inh: 39%

What do the screens show for `Cc1cc(C)cc(NC(=O)Cn2nnc(C(=O)NCc3ccc(F)cc3)c2N)c1`?
ELG1 repair inh: 16%; TDP1 cell CPT: 21µM*; Gal4-VP16 FLuc: -2%; TDP1 cell noCPT: inconclusive; IL1B secr inh: 3; RORgamma inh: 0%

How did CC(=O)Nc1ccc2ccccc2c1[N+](=O)[O-] do in these assays?
TDP1 cell CPT: -3%; TDP1 cell noCPT: -15%; IL1B secr inh: -3

What do the screens show for `CN(C)CCN(C(=O)c1ccc2ccccc2c1)c1nc2cc3c(cc2s1)OCCO3`?
ELG1 repair inh: inconclusive; TDP1 cell CPT: inconclusive; Gal4-VP16 FLuc: -5%; TDP1 cell noCPT: inconclusive; IL1B secr inh: 0; RORgamma inh: 2%

Results for CCC(C)NC(=O)CSc1nc2c(sc3ccccc32)c(=O)n1CCc1ccc(OC)c(OC)c1 (stereo not drawn) ?
TDP1 cell CPT: 2%; TDP1 cell noCPT: -22%

What do the screens show for `CCc1ccc2c(c1)c(=O)c(S(=O)(=O)c1ccc(F)cc1)cn2CC(=O)Nc1ccccc1OC`?
TDP1 cell CPT: 5%; TDP1 cell noCPT: -20%

Results for Cc1ccc(Cl)cc1NC(=O)N1CCN(C)c2ncccc21 ?
TDP1 cell CPT: -11%; TDP1 cell noCPT: -11%

How did Cc1ccc(NC(=O)CC2S/C(=N/N=C/C=C/c3ccccc3)NC2=O)cc1Cl (stereo not drawn) do in these assays?
ELG1 repair inh: 18%; TDP1 cell CPT: 5%; Gal4-VP16 FLuc: 4µM*; TDP1 cell noCPT: -5%; IL1B secr inh: 20; RORgamma inh: 4µM*

Results for COc1ccc(-n2c(C)cc(/C=N/Nc3nnc(C)n3N)c2C)cc1 ?
ELG1 repair inh: 0%; TDP1 cell CPT: 23µM*; Gal4-VP16 FLuc: inconclusive; TDP1 cell noCPT: 16µM*; IL1B secr inh: -81*; RORgamma inh: inconclusive

Results for Cc1ccc(CN2CCC(=O)N(Cc3ccccn3)CC2)c(C)c1 ?
TDP1 cell CPT: -4%; TDP1 cell noCPT: -7%

How did COc1ccc(CCNC(=O)Cn2c([N+](=O)[O-])cnc2C)cc1OC do in these assays?
ELG1 repair inh: 0%; TDP1 cell CPT: 5%; Gal4-VP16 FLuc: 3%; TDP1 cell noCPT: 0%; IL1B secr inh: 28; RORgamma inh: -7%

Results for COCCN1C(=O)/C(=C/c2ccc(OCc3ccc(C(=O)O)cc3)c(OC)c2)SC1=Nc1ccccc1 ?
ELG1 repair inh: -25%; TDP1 cell CPT: 23µM*; Gal4-VP16 FLuc: inconclusive; TDP1 cell noCPT: 21µM*; IL1B secr inh: -11; RORgamma inh: inconclusive

What do the screens show for `CCOC(=O)c1cc(-c2cccc([N+](=O)[O-])c2)nc2[nH]c(=O)[nH]c(=O)c12`?
ELG1 repair inh: inconclusive; TDP1 cell CPT: -18%; Gal4-VP16 FLuc: -24%; TDP1 cell noCPT: 23µM*; IL1B secr inh: -25; RORgamma inh: -15%

How did CC(C)c1ccc(NC(=O)C2CCN(S(=O)(=O)c3ccc4c(c3)C(C)(C)C(=O)N4C)CC2)cc1 do in these assays?
ELG1 repair inh: inconclusive; TDP1 cell CPT: 16µM*; Gal4-VP16 FLuc: -1%; TDP1 cell noCPT: inconclusive; IL1B secr inh: 50; RORgamma inh: inconclusive

What do the screens show for `Cc1cccc(C)c1OCC(=O)N/N=C/c1cccnc1`?
ELG1 repair inh: -12%; TDP1 cell CPT: inconclusive; Gal4-VP16 FLuc: 14%; TDP1 cell noCPT: 15µM*; IL1B secr inh: 13; RORgamma inh: 4%
